# CHT allo act = CHT positive allosteric modulators, primary screen, cell-based, membrane potential dye, choline EC20; High affinity choline transporter 1 (Homo sapiens), Q9GZV3; CHT-expressing cells; stronger effect = higher value; LV-AA mutant CHT in HEK293 cells; B-score at 10 µM; 0.49% of 310,000 active; AID 488977, 2010;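 active = initial fluorescence not abnormally high and integrated response B-score, plate-corrected, over 3 SD above library mean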
# MEKK2mut PB1 HTS = MEK5 binding signal on mutant MEKK2 PB1, primary screen, biochemical, multiplex bead flow cytometry, Alexa488-MEK5; percent response, % at 10 µM; Alexa488-MEK5 binding to MEKK2 mutant; 0.35% of 290,000 active; in the data active = percent response above about 24%, passing the limit was not always enough
# Mot1-301 SUMO = yeast Mot1-301 growth rescue at high temperature, primary screen, SUMOylation pathway inhibitor project, S. cerevisiae, ATP luminescence, 38.5C. S. cerevisiae Mot1-301 growth rescue; percent above DMSO median, 100 means doubled. growth rescue, % at 18.8 µM. 1% of 320,000 active;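 active = every valid replicate shows activation above 250% relative to neutral control wells; inactive = the rest, any valid replicate at or below 250%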;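 note: OY570 slx delta 5 strain wells were the positive control but not used for scaling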
# CHT block = inhibitors of human choline transporter CHT | 0.86% of 310,000 active | B-score at 10 µM | CHT-expressing cells, membrane potential dye, choline response; stronger effect = lower value | High affinity choline transporter 1 (Homo sapiens), Q9GZV3;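 active = B-score over 3 SD under the library average, and starting fluorescence ratio not unusually high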;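 note: choline stimulus applied at its EC90 after an EC20 pre-addition; B-score computed on integrated fluorescence ratio after choline addition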
# MEKK2wt PB1 HTS = modulators of MEK5 binding to wildtype MEKK2, primary screen, biochemical, multiplex bead flow cytometry, Alexa488-MEK5; Alexa488-MEK5 binding to MEKK2 WT; actives lie on both sides; binding response (% of control), % at 10 µM; 1.1% of 290,000 active; in the data active = binding response below about 67% or above about 130%
# MEKK3 PB1 HTS = modulators of MEKK3-MEK5 PB1 binding, primary screen, biochemical, wildtype MEKK3, multiplex bead flow cytometry, Alexa488-MEK5. bead-based flow cytometry, Alexa488-MEK5 binding to MEKK3; actives lie on both sides; 0 = blocked by unlabeled MEK5, 100 = vehicle. 1.4% of 290,000 active. binding response (% of control), % at 10 µM. Mitogen-activated protein kinase kinase kinase 3 (Homo sapiens), Q99759;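 active = binding response more than 3 SD above or below the average of its plate-row segment, actives on both sides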;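 note: Alexa488 bead fluorescence after subtracting the streptavidin-only scavenger bead signal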
# Target sequence (Q99759 whole entry, looked up): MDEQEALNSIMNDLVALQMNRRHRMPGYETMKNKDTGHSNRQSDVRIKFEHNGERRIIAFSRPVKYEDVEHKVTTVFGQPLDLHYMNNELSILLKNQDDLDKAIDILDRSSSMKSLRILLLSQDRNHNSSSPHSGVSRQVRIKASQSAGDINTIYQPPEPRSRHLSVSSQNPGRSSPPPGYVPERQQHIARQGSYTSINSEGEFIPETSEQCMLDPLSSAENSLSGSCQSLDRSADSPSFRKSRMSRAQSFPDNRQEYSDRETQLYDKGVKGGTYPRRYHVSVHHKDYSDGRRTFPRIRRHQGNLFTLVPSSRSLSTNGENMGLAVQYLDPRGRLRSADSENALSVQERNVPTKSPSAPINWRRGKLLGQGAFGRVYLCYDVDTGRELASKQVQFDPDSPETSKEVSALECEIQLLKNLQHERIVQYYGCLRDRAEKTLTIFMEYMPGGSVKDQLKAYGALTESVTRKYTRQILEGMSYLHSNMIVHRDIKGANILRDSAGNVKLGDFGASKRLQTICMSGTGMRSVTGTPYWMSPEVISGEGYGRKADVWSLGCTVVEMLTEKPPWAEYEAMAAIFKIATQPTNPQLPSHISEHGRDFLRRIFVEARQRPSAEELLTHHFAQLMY
# Starred values were filed as active, the others as inactive; i = inactive; nt = no result given; [ ] = dose if it differs, or a comment. Hits are enriched below; roughly 4.1% of the tested compounds scored in any of these assays.
SMILES,CHT allo act,MEKK2mut PB1 HTS,Mot1-301 SUMO,CHT block,MEKK2wt PB1 HTS,MEKK3 PB1 HTS
CN(C)C(=O)C1C2NC(=S)N(c3cccc(Cl)c3)C1(C)Oc1ccc(Cl)cc12 (centres undefined),i,-1.0,18.9,i,97.0,101.0
CC(C)OCCCn1c(=N)c(C(N)=S)cc2c(=O)n3ccccc3nc21,6.62*,-1.0,-18.7,i,82.0,88.0
c1ccc(-c2cn3c4c(sc3n2)CCCC4)cc1,i,1.0,-16.6,i,102.0,104.0
CN(C)c1nc(-c2cn(CCC#N)c3ccccc23)cs1,i,-6.0,-3.8,i,-15.0*,97.0
COc1ccc(C(CNC(=O)c2oc3cc(C)c(Cl)cc3c2C)N2CCCCC2)cc1 (centres undefined),i,37.0*,-0.7,i,169.0*,108.0
Cc1ccc(Cl)c(OCCN2CCCC(C)C2)c1 (centres undefined),i,-2.0,538.3*,i,92.0,87.0
NC(=S)N/N=C/c1coc2ccc(Cl)cc2c1=O,i,-7.0,323.8*,i,91.0,100.0
Cn1c2ccccc2c(=O)c2ccc(C#Cc3ccc(N)cc3)cc21,i,8.0,352.4,i,22.0*,102.0
COc1ccc(-c2cc(C)no2)cc1S(=O)(=O)NCC1CCN(Cc2cc(C)ccc2C)CC1,i,22.0,2.7,i,143.0*,101.0
Cc1c(/C(O)=C2/C(=O)C(=O)N(CCN3CCOCC3)C2c2cccnc2)cnn1-c1ccccc1 (centres undefined),i,11.0,446.8*,i,115.0,110.0
O=C(CCc1nnc2ccc(NCc3ccccc3)nn12)NC1CCCC1,i,9.0,-5.2,i,102.0,102.0
COC(=O)CCN1CCC(c2cc(-c3cccc(C(F)(F)F)c3)n[nH]2)CC1,i,8.0,319.6*,i,114.0,112.0
CC(C)Nc1ccc(Nc2ccnc3cc4ccccc4cc23)cc1,i,80.0*,183.3,i,208.0*,109.0
CC1CCCN(CCCOc2ccc(Cl)cc2Br)C1 (centres undefined),i,-1.0,482.0*,i,100.0,99.0
O=C(Nc1ccccc1N1CCCCC1)c1ccc(-c2ccc(Cl)cc2)o1,i,0.0,-14.4,i,106.0,141.0*
COC(=O)C1=C(C(=O)OC)C2(OC1c1ccccc1C)C(=O)c1ccccc1C2=O (centres undefined),i,8.0,-11.6,i,96.0,94.0
O=S(=O)(Cc1ccccc1)N1CCc2ccccc21,i,74.0*,13.2,i,nt,90.0
O=C(CN1C(=O)C2CC=CCC2C1=O)Nc1ccc(S(=O)(=O)N2CCOCC2)cc1 (centres undefined),i,-3.0,296.7*,i,93.0,92.0
COc1cc(C(=O)N/C(=C/c2ccc(F)cc2)C(=O)NC(C(=O)O)c2ccccc2)cc(OC)c1OC (centres undefined),i,-1.0,10.0,i,104.0,106.0
COc1cc(/C=N/NC(=O)c2ccc(COc3ccccc3Cl)o2)cc(Br)c1O,i,0.0,-4.0,i,99.0,100.0
O=C(COC(=O)/C=C/c1ccc(S(=O)(=O)N2CCOCC2)cc1)NCc1ccc(F)cc1,i,-2.0,306.8*,i,101.0,103.0
CC1(C)N=C(N)N=C(N)N1c1ccc(OCCCOc2ccccc2)c(Cl)c1,i,46.0*,-13.1,i,165.0*,116.0
C=CCc1ccc(OCCCCCN2CCOCC2)c(OC)c1,i,13.0,276.5*,i,118.0,107.0
CCOC(=O)Cn1nc(C)c2c1CCCC2=O,i,3.0,10.9,i,104.0,100.0
COc1ccccc1[C@@]1(C)ON(c2ccccc2C(F)(F)F)C1=O,nt,nt,326.5*,nt,nt,nt
SMILES,CHT allo act,MEKK2mut PB1 HTS,Mot1-301 SUMO,CHT block,MEKK2wt PB1 HTS,MEKK3 PB1 HTS
O=c1c2c(-c3cccs3)csc2ncn1-c1ccccc1,i,19.0,-3.1,i,15.0*,96.0
Cc1ccc(/C=C(\C#N)C(=O)Nc2ccccn2)o1,i,2.0,-11.4,i,105.0,94.0
CCC(=O)N(C(=O)CC)N1CCN(c2ccncc2S(=O)(=O)N2CCCCC2)CC1,i,4.0,3.3,i,102.0,98.0
Cc1nc2ccccc2c(=O)n1NC(=O)Cc1ccc([N+](=O)[O-])cc1,i,-26.0,5.6,i,69.0,71.0
CCn1c(=O)c(C(=O)NNS(=O)(=O)c2ccc(NC(=O)OC)cc2)c(O)c2ccccc21,i,2.0,8.9,i,98.0,96.0
CN(CC(=O)Nc1ccc(F)cc1)C(=O)COC(=O)/C=C/c1ccccc1[N+](=O)[O-],nt,nt,-3.6,nt,nt,nt
COc1ccc(C2=NOC(CNC(=S)N3CCOCC3)C2)cc1 (centres undefined),i,-9.0,-12.1,i,91.0,88.0
CCOC(=O)c1c(C)[nH]c(-c2csc(N)n2)c1C,nt,0.0,nt,nt,104.0,117.0
O=C(Nc1cccc(S(=O)(=O)N2CCOCC2)c1)C1=NN(c2ccccc2)C(=O)CC1,i,-1.0,5.6,i,98.0,99.0
O=C(NCc1ccc2c(c1)OCO2)c1cc(=O)[nH]c2ccccc12,i,2.0,-2.2,i,109.0,106.0
Cc1ccc(NC2(c3nnnn3-c3c(C)cccc3C)CCCCC2)cc1,i,-2.0,21.4,i,106.0,101.0
O=S(=O)(Nc1ccc(N2CCCCC2)cc1)c1ccc(F)cc1F,i,16.0,4.2,i,-10.0*,111.0
CCC(C)(C)NC(=O)C1CCN(S(=O)(=O)c2cccs2)CC1,nt,81.0*,nt,nt,296.0*,93.0
Cc1onc(C(=O)Nc2ccccc2C(F)(F)F)c1[N+](=O)[O-],i,-21.0,nt,i,0.0*[inhibitor],1.0*[inhibitor]
Cc1cc(C)cc(OCC(=O)Nc2ccncc2)c1,i,-1.0,100.1,i,100.0,101.0
Cc1ccc(OCC(=O)N(Cc2nnc(-c3ccccc3Cl)o2)C2CC2)cc1C,nt,nt,5.4,nt,nt,nt
CCC(C)(C)n1nnnc1C(C(C)C)N1CCN(C)CC1 (centres undefined),i,2.0,-0.4,i,102.0,106.0
CC(=O)N1CCN(S(=O)(=O)c2cccc(C(=O)NNC(=O)Cn3nc(C)cc3C)c2)CC1,nt,nt,9.5,nt,nt,nt
O=C(CSc1ncc(-c2ccccc2)n1-c1ccccc1)NCc1ccco1,i,-3.0,1.6,i,93.0,89.0
